Over roughly 8,300 sequences, “log2 fold change of degron read counts, EGFP-low vs EGFP+ sorted cells (limma voom), compound-induced degradation” has its median near -1.1; the highest 2% begin near 3.2. Shown is part of a subset that was picked to be rich in the highest values.
T1: CRBN, Q96SW2
T1 chain: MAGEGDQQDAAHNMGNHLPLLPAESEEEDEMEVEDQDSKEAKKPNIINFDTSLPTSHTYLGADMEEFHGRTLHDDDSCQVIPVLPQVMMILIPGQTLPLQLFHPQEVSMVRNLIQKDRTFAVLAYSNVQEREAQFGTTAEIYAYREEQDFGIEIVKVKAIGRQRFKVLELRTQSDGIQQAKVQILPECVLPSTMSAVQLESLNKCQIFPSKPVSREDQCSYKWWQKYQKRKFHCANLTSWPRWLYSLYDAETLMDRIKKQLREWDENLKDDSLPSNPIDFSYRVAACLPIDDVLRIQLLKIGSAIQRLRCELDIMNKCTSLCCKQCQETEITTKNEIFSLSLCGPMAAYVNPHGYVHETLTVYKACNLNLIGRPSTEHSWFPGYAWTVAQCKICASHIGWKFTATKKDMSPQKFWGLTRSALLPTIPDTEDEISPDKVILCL


Target: T1, CRBN, Q96SW2
Assay: log2 fold change of degron read counts, EGFP-low vs EGFP+ sorted cells (limma voom), compound-induced degradation; higher = more compound-induced degradation of the degron-EGFP fusion; degrons are variants of IKZF1/3 zinc finger 2; compound dose not given here
Settings: Jurkat, 18 h
[1] = compound: compound 19 (5-tert-butyl-thalidomide)
[2] = compound: compound 22 (5-morpholino-thalidomide)
[3] = compound: compound 33 (diphenyl IMiD analogue)
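Note: pooled lentiviral library of zinc finger degron-EGFP fusions in mCherry-positive Jurkat cells, FACS-sorted after compound exposure, with degron abundance counted by next-generation sequencing.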

| Sequence | log2 fold change of degron read counts [1] | log2 fold change of degron read counts [2] | log2 fold change of degron read counts [3] | log2 fold change of degron read counts (compound: thalidomide) |
| --- | --- | --- | --- | --- |
| FYCPICGHMFTQKGNLLRHIKL [46F_47Y_49P_50I_52G_53H_54M_55F_67L_, Q9UKT9] | -1.06 | -1.25 | -0.462 | -1.34 |
| FECDVCGAMFTQKGNLLRHIKL [46F_47E_49D_50V_52G_53A_54M_55F_67L_, Q9UKT9] | -2.71 | -3.65 | -2.05 | -1.53 |
| FWCEQCGANFTQKGNLLRHIKL [46F_47W_49E_50Q_52G_53A_54N_55F_67L_, Q9UKT9] | 0.0998 | 2.8 | -0.0431 | -0.721 |
| FICNVCGAVFTQKGNLLRHIKL [46F_47I_49N_50V_52G_53A_54V_55F_67L_, Q9UKT9] | -2.28 | -1.69 | 0.455 | -0.566 |
| FQCNVCGAVFTQKGNLLRHIKL [46F_47Q_49N_50V_52G_53A_54V_55F_67L_, Q9UKT9] | -1.74 | 1.21 | 1.22 | 3.41 |
| FYCNVCGAVFTQKGNLLRHIKL [46F_47Y_49N_50V_52G_53A_54V_55F_67L_, Q9UKT9] | -0.0367 | 1.2 | 0.445 | -1.56 |
| FMCPVCGAQFTQKGNLLRHIKL [46F_47M_49P_50V_52G_53A_54Q_55F_67L_, Q9UKT9] | -0.258 | 1.27 | 2.9 | 1.78 |
| FLCPVCGAQFTQKGNLLRHIKL [46F_47L_49P_50V_52G_53A_54Q_55F_67L_, Q9UKT9] | 0.29 | -0.0233 | 1.82 | 1.61 |
| FRCPVCGAQFTQKGNLLRHIKL [46F_47R_49P_50V_52G_53A_54Q_55F_67L_, Q9UKT9] | -0.139 | 0.391 | 0.974 | 1.28 |
| FSCPVCGAQFTQKGNLLRHIKL [46F_47S_49P_50V_52G_53A_54Q_55F_67L_, Q9UKT9] | 2.24 | 2.08 | 1.65 | 1.45 |
| FCCPVCGAQFTQKGNLLRHIKL [46F_47C_49P_50V_52G_53A_54Q_55F_67L_, Q9UKT9] | 2.69 | 2.25 | 2.84 | 2.3 |
| FACPQCGAQFTQKGNLLRHIKL [46F_47A_49P_50Q_52G_53A_54Q_55F_67L_, Q9UKT9] | 0.495 | -1.5 | -0.396 | -1.08 |
| FVCPQCGAQFTQKGNLLRHIKL [46F_47V_49P_50Q_52G_53A_54Q_55F_67L_, Q9UKT9] | -1.74 | 0.725 | 1.72 | 1.08 |
| FFCPVCGAQFTQKGNLLRHIKL [46F_47F_49P_50V_52G_53A_54Q_55F_67L_, Q9UKT9] | 3.11 | 3.47 | 2.43 | 1.92 |
| FWCPVCGAQFTQKGNLLRHIKL [46F_47W_49P_50V_52G_53A_54Q_55F_67L_, Q9UKT9] | 2.98 | 3.92 | 2.63 | 2.09 |

Source: the supplement of paper PMC12645437, “Orthogonal IMiD-Degron Pairs Induce Selective Protein Degradation in Cells” (ACS Chemical Biology, 2025)
